Test results taken from PubChem BioAssay (NCI).
The panel holds about 83,000 compounds, 20% with a hit somewhere; the sample as a whole holds those more often.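 Cell lines were cultured in 96-well plates, exposed to a single compound concentration, and assessed for percent growth 48 hours later.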 Unmarked numbers belong to inactive results. Active and inactive are the calls of the source. Rule for the calls: active = growth percent below 10; inactive = the rest.

Tests used:
Test in all cases: NCI-60 one-dose screen, 48 h (100 = growth as untreated, 0 = no growth, -100 = all killed)
Conditions in all cases: 10 µM unless noted
DU-145 prostate = tested on: DU-145 prostate
MALME-3M melanoma = tested on: MALME-3M melanoma
MDA-MB-231 breast = tested on: MDA-MB-231 breast
RXF 393 renal = tested on: RXF 393 renal
SF-268 CNS = tested on: SF-268 CNS
SF-295 CNS = tested on: SF-295 CNS
SF-539 CNS = tested on: SF-539 CNS
UACC-257 melanoma = tested on: UACC-257 melanoma
M14 melanoma = tested on: M14 melanoma

Compound: O=C(Nc1ccccc1Cl)c1c[nH]c(=O)c(-c2ccc(N3CCCOC4(CC4)C3)cc2)c1
- growth (DU-145 prostate): 77.6%
- growth (MALME-3M melanoma): 70%
- growth (MDA-MB-231 breast): 77.7%
- growth (RXF 393 renal): 81.2%
- growth (SF-268 CNS): 69.8%
- growth (SF-295 CNS): 55.3%
- growth (SF-539 CNS): 76%
- growth (UACC-257 melanoma): 38%
- growth (M14 melanoma): 74.9%

Compound: CN(C)c1ncc(C#Cc2c(F)cccc2F)c2ccccc12
- growth (DU-145 prostate): 97.4%
- growth (MALME-3M melanoma): 113%
- growth (MDA-MB-231 breast): 80.2%
- growth (RXF 393 renal): 93.2%
- growth (SF-268 CNS): 87.2%
- growth (SF-295 CNS): 102%
- growth (SF-539 CNS): 94.5%
- growth (UACC-257 melanoma): 99%
- growth (M14 melanoma): 86.3%

Compound: CC(C)(C)OC(=O)N1CCN(CCn2cc(C(F)(F)F)c3c(Cl)ncnc32)CC1
- growth (DU-145 prostate): 39.8%
- growth (MALME-3M melanoma): 112%
- growth (MDA-MB-231 breast): 57.9%
- growth (RXF 393 renal): 47%
- growth (SF-268 CNS): 69.5%
- growth (SF-295 CNS): 99.6%
- growth (SF-539 CNS): 97.3%
- growth (UACC-257 melanoma): 85.4%
- growth (M14 melanoma): 14%

Compound: COc1ccc(SC2c3ccc(O)cc3Oc3nc(N)c(C#N)c(N)c32)cc1 (centres undefined)
- growth (DU-145 prostate): 93.1%
- growth (MALME-3M melanoma): 99.3%
- growth (MDA-MB-231 breast): 101%
- growth (RXF 393 renal): 122%
- growth (SF-268 CNS): 57.3%
- growth (SF-295 CNS): 76.8%
- growth (SF-539 CNS): 52.1%
- growth (UACC-257 melanoma): 106%
- growth (M14 melanoma): 105%

Compound: Nc1n[nH]c2cccc(C#Cc3cccc(NC(=O)c4cccc(C(F)(F)F)c4)c3)c12
- growth (DU-145 prostate): 48.5%
- growth (MALME-3M melanoma): -0.658% (active)
- growth (MDA-MB-231 breast): 9.5% (active)
- growth (RXF 393 renal): -13.7% (active)
- growth (SF-268 CNS): 32.7%
- growth (SF-295 CNS): 50.3%
- growth (SF-539 CNS): -19.9% (active)
- growth (UACC-257 melanoma): 50.3%
- growth (M14 melanoma): 10.4%

Compound: Cc1ccn2cc(Cc3cc(=O)oc4c3ccc3ccccc34)c(=O)nc2c1
- growth (DU-145 prostate): 110%
- growth (MALME-3M melanoma): 99.8%
- growth (MDA-MB-231 breast): 97.6%
- growth (RXF 393 renal): 106%
- growth (SF-268 CNS): 94.8%
- growth (SF-295 CNS): 96.1%
- growth (SF-539 CNS): 93.7%
- growth (UACC-257 melanoma): 86.3%
- growth (M14 melanoma): 96.8%

Compound: CC[C@H]1[C@@H]2C=C[C@@H]3[C@H]4C/C=C\C(=O)NCCC[C@@H]5NC(=O)/C(=C(O)/C=C/[C@@H]4C[C@@H]3[C@H]2C[C@H]1C)C5=O
- growth (DU-145 prostate): -94% (active)
- growth (MALME-3M melanoma): -6.22% (active)
- growth (MDA-MB-231 breast): -2.91% (active)
- growth (RXF 393 renal): -86.1% (active)
- growth (SF-268 CNS): -55.5% (active)
- growth (SF-295 CNS): -53.2% (active)
- growth (SF-539 CNS): -20.8% (active)
- growth (UACC-257 melanoma): 23.4%
- growth (M14 melanoma): -10.9% (active)

Compound: O=C(Cn1c2ccccc2c2ccncc21)N/N=C/c1cc(O)c(O)c(O)c1
- growth (DU-145 prostate): 104%
- growth (MALME-3M melanoma): 112%
- growth (MDA-MB-231 breast): 101%
- growth (RXF 393 renal): 97.7%
- growth (SF-268 CNS): 98.1%
- growth (SF-295 CNS): 110%
- growth (SF-539 CNS): 93.1%
- growth (UACC-257 melanoma): 98.8%
- growth (M14 melanoma): 110%

Compound: CC1=C2C(=C[C@@](C)(CO)[C@@H]2OC(=O)N(C)CCN(C)C(=O)OC(C)(C)C)C(=O)[C@](C)(O)C12CC2
- growth (DU-145 prostate): 8.82% (active)
- growth (MALME-3M melanoma): 67.3%
- growth (MDA-MB-231 breast): 48%
- growth (RXF 393 renal): -57.3% (active)
- growth (SF-268 CNS): 4.84% (active)
- growth (SF-295 CNS): 5.06% (active)
- growth (SF-539 CNS): 57.9%
- growth (UACC-257 melanoma): 100%
- growth (M14 melanoma): 54.8%

Compound: O=c1c(-c2ccc3c(c2)OCO3)coc2c(CO)c(O)ccc12
- growth (DU-145 prostate): -20.8% (active)
- growth (MALME-3M melanoma): -45.1% (active)
- growth (MDA-MB-231 breast): -33.6% (active)
- growth (RXF 393 renal): -84% (active)
- growth (SF-268 CNS): -43.3% (active)
- growth (SF-295 CNS): 3.29% (active)
- growth (SF-539 CNS): -9.82% (active)
- growth (UACC-257 melanoma): 9.01% (active)
- growth (M14 melanoma): 45%

Compound: C=C1C(=O)O[C@H]2[C@H]1CC/C(CNC(=O)/C1=C/CC[C@@]3(C)O[C@H]3[C@H]3OC(=O)C(=C)[C@@H]3CC1)=C\CC[C@@]1(C)O[C@@H]21
- growth (DU-145 prostate): 105%
- growth (MALME-3M melanoma): 104%
- growth (MDA-MB-231 breast): 102%
- growth (RXF 393 renal): 99.3%
- growth (SF-268 CNS): 98.5%
- growth (SF-295 CNS): 97.6%
- growth (SF-539 CNS): 95.6%
- growth (UACC-257 melanoma): 79.9%
- growth (M14 melanoma): 95.2%
